This is a sample that favours compounds with a hit; in the whole collection about 2.1% have one here.
D2 PAM-1: potentiates the human D2 dopamine receptor allosterically | P14416 | DiscoveRx D2 beta-arrestin cells, luminescence, 90 min; 100% = 57 uM dopamine signal | potentiation, % (concentration not given with the values) | hit rate 0.23% among 360,000 | AID 624464; in the data active = potentiation above about 50%; inconclusive = mostly about 30% to 49%
Target sequence (P14416 whole entry, looked up): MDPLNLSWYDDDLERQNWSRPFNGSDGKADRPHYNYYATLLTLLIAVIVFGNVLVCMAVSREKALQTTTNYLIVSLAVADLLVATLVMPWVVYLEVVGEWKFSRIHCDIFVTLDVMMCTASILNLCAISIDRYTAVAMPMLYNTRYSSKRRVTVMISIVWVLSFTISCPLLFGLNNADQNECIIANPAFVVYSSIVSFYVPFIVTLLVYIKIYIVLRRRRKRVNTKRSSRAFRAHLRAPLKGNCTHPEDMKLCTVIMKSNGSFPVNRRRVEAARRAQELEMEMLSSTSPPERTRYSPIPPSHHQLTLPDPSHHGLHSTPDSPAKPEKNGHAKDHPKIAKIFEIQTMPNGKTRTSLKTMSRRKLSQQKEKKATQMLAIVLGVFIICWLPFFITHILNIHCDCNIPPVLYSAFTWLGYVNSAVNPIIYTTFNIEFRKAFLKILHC
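D2 cells co-treated with compound plus 50 nM dopamine (EC20) for 90 min at 37 deg C to detect potentiation. Beta-arrestin recruitment was read as enzyme-fragment luminescence after 1 h at ambient temperature. Full response was set by 57 uM dopamine.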
D2 PAM-2: positive allosteric modulators of human D2 dopamine receptor. P14416. HEK293 T-REx D2, calcium flux, EC20 dopamine potentiation. potentiation, % at 10 µM. hit rate 0.34% among 340,000. AID 485347;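 active = potentiation over 3 SD above the plate norm, cut at about 30% in these data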
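Primary screen. Calcium kinetics in induced HEK293 T-REx D2 cells: compound pre-addition 180 s, EC20 dopamine, 180 s more.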
D2 ag-1: D2 dopamine receptor (human) agonism; P14416; HEK293 T-REx D2 cells, calcium flux agonist mode; activation, % at 2 µM; hit rate 0.53% among 340,000;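 active = activation over 3 SD above normal in the single-dose calcium agonist read, cut at about 30% in these data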
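Tetracycline-induced HEK293 Trex cells with D2 receptor force-coupled to calcium signaling, plated overnight at 30 C and loaded with no-wash calcium dye. Calcium flux read kinetically for 180 s after compound addition; responses flag agonists.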
D2 ag-2: activates the human D2 dopamine receptor | P14416 | DiscoveRx PathHunter D2 beta-arrestin, luminescence, 90 min; 100% = 57 uM dopamine signal | activation, % (concentration not given with the values) | hit rate 0.084% among 360,000; in the data active = activation above about 40%; inconclusive = between about 15% and that limit
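DiscoveRx PathHunter D2 beta-arrestin cells (2,100/well) attached overnight, then compound-stimulated 90 min at 37 C in HBSS/10 mM HEPES/0.1% Tween-20 buffer; beta-galactosidase complementation read by luminescence after 1 h at ambient temperature. Dopamine 57 uM final (EC100) as control.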
LDHA block: blocks human lactate dehydrogenase A; activity change, % (values are at about 110 or 230 µM); AID 1347041; hit rate 0.15% among 480,000; purified LDHA, NADH/diaphorase-resazurin fluorescence; hits give low values; P00338; in the data active = activity change below about -30%; inconclusive = mostly about -25% to -30%
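Resorufin fluorescence (ex540/em590), read at 0 and 20 min after diaphorase/resazurin addition, reports the NADH left after a 5 min room-temperature reaction of 2 nM human LDH5 with 0.06 mM NADH and 0.2 mM pyruvate.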
D2 antag: antagonists of human D2 dopamine receptor | inhibition, % at 10 µM | P14416 | hit rate 2% among 340,000 | HEK293 TREx D2 cells, calcium flux, dopamine EC80 | AID 485344; in the data active = inhibition above about 30%; inactive = below that, where a call was filed
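HEK293 T-REx D2 cells, tet-induced, calcium dye no-wash. Cpd pintool add, 180 s kinetic, then EC80 DA, 180 s kinetic. Ca flux read.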
A number is an active result; . = inactive; ? = inconclusive; / = no result given.

SMILES | D2 PAM-1 | D2 PAM-2 | D2 ag-1 | D2 ag-2 | LDHA block | D2 antag
COc1ccc(S(=O)(=O)N(C)C)cc1NC(=O)CSC(C)C(=O)Nc1cc(C)on1 (stereo not given) | . | . | . | . | . | 72
CSc1ccccc1NC(=O)CN(C)C(C)C(=O)NCc1ccc2c(c1)OCO2 (stereo not given) | . | / | / | . | -47 | /
Cc1ccc(C(=O)NC(=S)NNC(=O)c2ccc([N+](=O)[O-])cc2)cc1 | . | . | . | . | . | 33
Cc1[nH][nH]c(=O)c1C(c1cccc(OCc2ccc(Cl)cc2)c1)c1c(C)[nH][nH]c1=O | / | / | / | / | . | /
COc1ccc(OC)c(S(=O)(=O)Nc2ccc(O)c3ccccc23)c1 | 89 | . | . | ? | . | .
CC1CN(CC(O)COc2ccccc2C(C)(C)C)CC(C)O1 (stereo not given) | . | . | . | . | . | .
COc1cccc2c1OC1(C)CC2/C(=C(\C)O)C(=O)N1 (stereo not given) | . | . | . | . | . | 51
O=C(NNc1ccc(Cl)cc1)c1c(F)cccc1Cl | . | . | . | . | . | .
O=C(NC1CCCC1)c1ccc2c(c1)N(Cc1ccccc1)CCS2 | . | . | . | . | . | .
O=S(=O)(CCn1cccc1)CCn1cccc1 | . | 30 | . | . | . | .
CCN1CCN(CCCOc2ccccc2-c2ccccc2)CC1 | . | . | . | . | . | .
CSc1ccc(CN2CCC(N3CC(C)OC(C)C3)CC2)cc1 (stereo not given) | . | . | . | . | . | .
CC(=O)C(=Nc1ccccc1Cl)NNc1ccc(Cl)cc1 | ? | 34 | . | ? | . | .
CCOc1ccc(CN2CCC(n3nccc3NC(=O)CCCc3ccccc3)CC2)cc1 | . | . | . | . | . | .
O=C(Nc1ccc(N2CCCCC2)c2ccncc12)C1CCC1 | / | / | / | / | . | /
CC(C)C(=O)Nc1ccc(NC(=O)c2ccc3c(c2)OCO3)cc1 | . | . | . | . | . | .
C/C(=N\NC(=O)c1c(Cl)c(C)nn1C)c1cccc(NC(=O)c2cccc(F)c2)c1 | . | . | . | . | . | 49
O=C(COC(=O)CCN1C(=O)C2CC=CCC2C1=O)NCCc1ccc(F)cc1 (stereo not given) | . | . | . | . | . | 37
Cc1onc(-c2c(Cl)cccc2Cl)c1/C(N)=N/OC(=O)C(C)(C)C | . | . | . | . | . | .
CN(C(=O)c1ccncc1)c1nnc(-c2ccccn2)s1 | . | . | . | . | . | 35
O=C(Nc1ccc(C2=NCCN2)cc1)c1ccc(C(=O)Nc2ccc(C3=NCCN3)cc2)c(Cl)c1 | . | . | . | . | -33 | .
Cc1cc(C)n(C(=O)C(C)N2C(=O)c3ccccc3C2=O)n1 (stereo not given) | . | 31 | . | . | . | .
O=C(CCNS(=O)(=O)c1ccc(Br)cc1)NCc1cccs1 | . | . | . | . | . | .
Cc1occc1C(=O)NNC(=O)c1nn(C)c(=O)c2ccccc12 | . | 31 | . | . | . | .
COc1ccc(-c2c(C)[nH]n3c(=O)c(Cc4ccccc4)c(C)nc23)cc1 | . | . | . | . | . | 31
SMILES | D2 PAM-1 | D2 PAM-2 | D2 ag-1 | D2 ag-2 | LDHA block | D2 antag
Cn1nnc(NC(=S)NC(=O)c2cc(Cl)ccc2Cl)n1 | . | . | . | . | . | 30.6
C[C@H](NC(=O)c1nc[nH]c1C(=O)NC(c1ccccc1)c1ccccc1)C(=O)OC(C)(C)C | . | / | / | . | . | /
O=C(CSC1=Nc2ccccc2C2=NC(c3ccccc3)C(=O)N12)Nc1cc(F)ccc1F (stereo not given) | / | / | / | / | . | /
CCCCN(C)Cc1c(O)ccc2c(-c3ccccc3)cc(=O)oc12 | . | / | . | . | . | 64
Cc1c2n(c3ccccc13)CCN(C)C2 | . | . | . | . | . | .
COc1ccccc1NC(=O)Nc1nc(CC(=O)Nc2cccc(F)c2)cs1 | . | . | . | . | . | .
CC(O)(c1cccc(F)c1)c1nc(-c2ccccc2)cs1 (stereo not given) | . | / | / | . | . | /
O=C(NC1CCN(Cc2ccc3ccccc3c2)CC1)c1ccccc1 | . | . | . | . | . | 51
O=C1S/C(=C\c2ccc(Cl)cc2)C(=O)N1CCn1cnnn1 | . | 38 | . | . | . | .
O=C1CSc2ccc(C(=O)NCCc3ccccc3)cc2N1 | / | / | / | / | . | /
C/C(Cn1nnc([N+](=O)[O-])n1)=N\NC(=O)c1ccccc1O | . | . | . | ? | . | .
COc1ccc(C(=O)c2c[nH]cc2-c2ccccc2)cc1 | . | . | . | . | . | 40
Cc1ccc(S(=O)(=O)CC(=O)c2cccc(Br)c2)cc1 | / | / | / | / | . | /
COc1ccc(NC(C)c2nc(-c3cccs3)no2)cc1 (stereo not given) | / | / | / | / | . | /
COc1ccc(C(=O)NCc2cnn(C)c2)cc1OC1CCN(C(C)C)CC1 | . | . | . | . | . | .
Cc1ncc([N+](=O)[O-])n1Cc1cccc2ccccc12 | . | . | . | . | . | .
Cc1ccc(C)c(S(=O)(=O)N2CCN(C(=O)CCNS(=O)(=O)c3ccc(C)c(C)c3)CC2)c1 | . | 32.4 | . | . | . | .
OC(COc1ccc2c(c1)OCO2)CN1CCCCC1 (stereo not given) | . | / | / | . | . | /
COc1ccc(Cc2nnc(SCC(=O)c3ccc(Cl)cc3)n2CC(C)C)cc1 | / | / | / | / | . | /
COC(=O)C(C)n1cnc2c(nnn2-c2ccccc2)c1=O (stereo not given) | . | . | . | . | . | 31
C=CCC1c2cccc(C(=O)O)c2C(=O)N1c1cccc(C)c1 (stereo not given) | . | . | . | . | . | 32.2
Clc1ccc(OCCN2CCOCC2)cc1 | . | . | / | . | . | /
Cn1c(=O)c2c(nc(N3CCCCC3)n2C)n(C)c1=O | . | 30 | . | . | . | .
O=C(c1ccc(S(=O)(=O)c2ccccc2Cl)c([N+](=O)[O-])c1)N1CCN(Cc2ccccc2)CC1 | 78 | . | . | ? | . | .
Cc1ccc(C(=O)NCC2(c3ccccc3)CC2)cc1C | / | / | / | / | . | /
SMILES | D2 PAM-1 | D2 PAM-2 | D2 ag-1 | D2 ag-2 | LDHA block | D2 antag
Cc1ccc(OCC(O)CN2CCN(Cc3ccc4c(c3)OCO4)CC2)cc1C (stereo not given) | . | . | . | . | . | .
CCN(CC(N)=O)S(=O)(=O)c1ccc(F)cc1 | . | . | . | . | . | .
CC1=C(C)CC(C(=O)N2CCN(Cc3ccccc3)CC2)C(C(=O)O)C1 (stereo not given) | . | 30 | . | . | . | .
c1ccc(CCc2nnc(CCc3ccccc3)s2)cc1 | / | / | / | / | . | /
O=C(Cc1cccs1)Nc1cc(S(=O)(=O)N2CCCCC2)ccc1Cl | . | 77 | . | . | . | .
CCOc1ccc(NC(=O)CSc2ncc(-c3ccc(F)cc3)n2Cc2ccco2)cc1 | . | . | . | . | . | .
O=C(CSc1nc2ccc(Cl)cc2[nH]1)N1N=C(c2cccs2)CC1c1ccco1 (stereo not given) | / | / | / | / | . | /
O=C(NCC1OCCc2ccccc21)c1cc(COc2ccc(F)cc2Cl)on1 (stereo not given) | . | . | . | . | . | 50.2
O=C(Cn1cnc2c(nnn2-c2ccccc2)c1=O)NCc1ccco1 | . | . | . | . | . | 40
